Hits are enriched below; roughly 2.2% of the tested compounds scored in any of these assays.
aSyn UTR inh – MLPCN primary screen, SNCA 5' untranslated region. inhibition, % (tested at 7.5 µM). alpha-synuclein 5'UTR reporter, inhibitor activity. 0.82% of 300,000 active; in the data active means inhibition above about 60%;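 further: H4 neuroglioblastoma cells stably carrying SNCA 5'UTR luciferase fusion; 0% = DMSO wells and 100% = positive control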
APP 5UTR inh – APP translation inhibition. SH-SY5Y APP 5'UTR-luciferase reporter, luminescence. inhibition, % at 2 µM. 0.82% of 190,000 active. AID 1285;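 active means inhibition above a set limit, derived from the sample mean plus 3 SD, cut at about 45% in these data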
KLF5 inh – kruppel-like factor 5 inhibition. AID 1700. DLD-1 KLF5 promoter-luciferase reporter, luminescence. inhibition, % at 5 µM. 0.23% of 290,000 active;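 active means inhibition above a per-plate limit of that plate's mean compound inhibition plus 3 SD, cut at about 60% in these data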;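 further: 0% = DMSO wells and 100% = LY294002 at 200 µM; higher means less KLF5 promoter-driven luciferase light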
IEC-6 cytotox – kills IEC-6 intestinal cells in KLF5 counter-screen; AID 1825; inhibition, % at 5 µM; IEC-6 cytotoxicity, luminescence viability; 0.78% of 290,000 active; in the data active means inhibition above about 22%;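 further: 0% = plate median of test compound wells and 100% = cytotoxic reference compound wells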
Ba/F3 V617F tox – loss of viability in JAK2V617F-driven Ba/F3 cells; Ba/F3 EpoR-JAK2V617F viability, ATP luminescence; inhibition, % at 5.6 µM; 1.1% of 220,000 active; AID 1446;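 active means inhibition above the campaign mean plus 3 SD over all tested compounds, cut at about 24% in these data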;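 further: cytokine-independent growth of Ba/F3 cells driven by EpoR plus mutant JAK2; 0% = DMSO-treated cells and 100% = JAK inhibitor I control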
BaF3 parental – reduces parental Ba/F3 cell viability, JAK2V617F counter-screen | 1.1% of 220,000 active | inhibition, % at 5.6 µM | CellTiter-Glo ATP luminescence | AID 1486;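 active means inhibition above a per-campaign cutoff, the mean inhibition of all tested compounds plus 3 SD, cut at about 27% in these data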;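 further: 0% = DMSO wells and 100% = JAK Inhibitor I control wells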
* marks the source's active call; other numbers are inactive results; . = no result given.

SMILES	aSyn UTR inh	APP 5UTR inh	KLF5 inh	IEC-6 cytotox	Ba/F3 V617F tox	BaF3 parental
Cc1cc(-c2ccccc2)nc2[n+]1CCN2C	-8	-12	-6	-3	68*	62*
COc1cccc(CNC(=O)CCS(=O)(=O)c2cc3c(cc2C)NC(=O)CO3)c1	-4	.	-2	1	.	.
CCn1c2ccccc2c2cc(CNCc3ccc(OC)cc3OC)ccc21	63*	25	-7	3	3	5
O=C(O)c1ccc(N/N=C/c2cn(Cc3ccc(F)cc3)c3ccccc23)cc1	-69	.	-33	9	-1	-1
COc1ccc(Cc2nnc(Cl)c3ccccc23)cc1OC	24	.	-46	2	.	.
CN(C)c1cc[n+](CC(=O)N2c3ccccc3Sc3ccccc32)cc1	.	3	-1	3	24*	37*
Cc1ccnc(NC(=O)C(C)N2C(=O)c3ccccc3S2(=O)=O)c1 (stereo not given)	-7	.	.	.	.	.
CCOc1ccc(N(CC(=O)Nc2ccccc2C(=O)N2CCCC2)S(C)(=O)=O)cc1	-18	.	-3	-8	.	.
c1ccc(CNc2nc(-c3ccccn3)nc3ccccc23)cc1	33	.	9	11	.	.
O=C(CSc1ncnc2nc[nH]c12)Nc1nnc(SCc2ccc(Cl)c(Cl)c2)s1	-13	-21	7	5	5	28*
CS(=O)(=O)c1nc(-c2ccc(Br)cc2)cc(-c2ccccc2)c1C#N	-3	2	-30	-1	1	5
COc1cccc2c1OCC(C(=O)O)C2 (stereo not given)	16	1	-15	-5	-1	8
O=C(Cn1[nH]c(=O)c2ccccc2c1=O)OCC(=O)c1ccc(Br)cc1	8	.	.	.	.	.
CCN(CC)Cc1c(C(=O)N/N=C(\C)c2ccncc2)nnn1-c1nonc1N	2	.	-33	6	.	.
Cc1ccc(C2(C)NC(=O)N(CC(=O)Nc3nc(-c4ccccn4)cs3)C2=O)cc1 (stereo not given)	80*	.	.	.	.	.
NC1=NC2(CCCCC2)N(c2cccc(Cl)c2)C(N)=N1	13	-14	-33	-2	68*	70*
N#CC(c1cccc(Cl)c1)c1ccc2c(C(F)(F)F)cc(C(F)(F)F)nc2n1 (stereo not given)	97*	8	9	1	-4	-1
O=C(CSc1nc2ccccc2n1Cc1ccc(Cl)cc1)N/N=C/c1ccc(C(=O)O)cc1	19	54*	-18	-4	0	6
CCCN1CCCc2cc(CN)ccc21	12	0	-13	6	63*	63*
CCOc1ccc(-n2c(C)cc(/C=N/N(C)C)c2C)cc1	0	-18	-5	2	10	37*
Cc1ccc(C)n1Cc1ccccc1Cl	11	9	-7	-11	0	7
CN1C=C/C(=C\c2cc[n+](C)c3ccccc23)c2ccccc21	74*	32	-6	6	19	51*
CC1CCc2cccc3c2N1c1cc(C#N)c(C#N)cc1O3 (stereo not given)	71*	9	-33	5	2	3
Cc1c(Cc2ccccc2)sc(/N=C/c2ccc3ccccc3c2)c1C(N)=O	.	53*	5	8	-3	2
CC(C)c1ccc(C2C3=C(COC3=O)Nc3cc4c(cc32)OCO4)cc1 (stereo not given)	123*	95*	72*	90*	71*	77*
SMILES	aSyn UTR inh	APP 5UTR inh	KLF5 inh	IEC-6 cytotox	Ba/F3 V617F tox	BaF3 parental
C/C(=N\NC(=O)CN1CCCCC1)c1cccc([N+](=O)[O-])c1	-93	.	.	.	.	.
CC(=O)c1cccc(NC(=O)CN2C(=O)COc3ccc(S(=O)(=O)N4CCOCC4)cc32)c1	73*	.	-1	3	.	.
N/C(=N\OC(=O)c1cc([N+](=O)[O-])ccc1Cl)c1ccccn1	-82	.	-53	-5	-2	-4
Cc1nc(=O)c(-c2ccccc2)c(C)n1Cc1ccccc1	1	48*	-16	-8	-4	4
CC(C)CN(CC(C)C)C(=O)c1cc(S(=O)(=O)N2CCCCC2)c[nH]1	-18	.	-26	-5	.	.
COc1ccc(NS(=O)(=O)c2ccc(N3CCOCC3)c(NC(=O)c3cccc(F)c3)c2)cc1	-17	-23	-37	0	30*	41*
CCOC(=O)Cc1ccc(NC(=O)c2ccc([N+](=O)[O-])cc2)cc1	-14	-3	-18	4	-2	33*
COc1ccccc1C(C)NC(=O)Cc1ccc(S(=O)(=O)N2CCOCC2)s1 (stereo not given)	-1	.	.	.	.	.
O=C(CSc1n[nH]c(-c2ccccn2)n1)Nc1cccc(Cl)c1	86*	.	59	-1	.	.
O=C(NCCCN1CCOCC1)c1ccccc1	11	-14	-10	-2	-3	40*
Cc1cccc(N2CCN(S(=O)(=O)c3ccc(-c4ccc(=O)[nH]n4)o3)CC2)c1C	4	.	-36	3	.	.
C(=C\c1ccccc1)/CSc1nnc(-c2ccncc2)n1Cc1ccco1	0	-13	-6	7	3	4
Cc1cc(=O)[nH]c(SCC(=O)N2CCCc3ccccc32)n1	-17	65*	4	1	0	6
[N-]=[N+]=NC[C@H](Cc1ccccc1)N1CC[C@@H](NC(=O)OCc2ccccc2)CCC1=O	-19	.	9	-8	.	.
Cc1ccc(NC(=O)CSc2nc3ccccc3c3nc4ccccc4n23)cc1	110*	51*	-9	11	1	3
Cc1cccc(C)c1NC(=O)CNC(=O)C(Cc1ccccc1)NC(=O)c1ccccc1 (stereo not given)	-9	.	-21	-5	.	.
Cc1ccc(O)c(NC(=O)c2onc(C)c2Cl)c1	-56	.	-45	-4	.	.
Cc1cc(C)c2nc(NNC(=O)c3ccc(S(=O)(=O)N4CCCCC4)cc3)sc2c1	46	13	7	0	1	6
CCCn1nnnc1NCc1cccc(Cl)c1	4	.	10	6	.	.
Cc1ccc(C(=O)N/C(=C\c2cccs2)C(=O)NCCCN2CCOCC2)cc1	-8	.	-23	-2	.	.
COc1ccc(C(=O)Nc2ccccc2C(=O)Nc2cc(C)ccn2)cc1	-107	.	-89	11	.	.
CCN1CCN(Cc2ccc(NC(=O)c3ccc(C)c(NC(=O)c4ccno4)c3)cc2C(F)(F)F)CC1	67*	.	.	.	.	.
Cc1cccn2c(=O)c3cc(C(=O)NCc4ccco4)c(=N)n(CCc4ccccc4)c3nc12	.	.	-16	-12	1	-4
COc1ccc(-c2nc(CN3CCC(C(=O)N4CCOCC4)CC3)c(C)o2)cc1C	22	.	-49	0	.	.
Cn1nc(CC(=O)Nc2ccc(N3CCN(C(=O)OC(C)(C)C)CC3)cc2)c2ccccc2c1=O	77*	10	11	11	50*	60*
COc1ccccc1S(=O)(=O)Cc1ccc(C(=O)NCCCN2CCN(c3ccc(F)cc3)CC2)o1	20	.	-1	0	.	.
